{"source": "PubChem BioAssay", "key": {"[1]": {"assay": "Brca1-Bard1 BiLC signal decrease – luminescence, single concentration, counter-screen for Mdm2/MdmX interaction inhibitor project, confirmation (AID 504668)", "conditions": "Brca1/Bard1 bimolecular luciferase complementation counterscreen, at 8 µM, stronger effect = higher value"}, "[2]": {"assay": "apoptosome-driven caspase-3 activation blockers – biochemical, fluorescence, DEVD-Rh110, 20 µM, confirmation (AID 504614;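 active means mean inhibition of at least 40% at 20 µM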;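 further: plate controls were DMSO wells for no effect and DEVD-CHO caspase inhibitor control wells for full effect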)", "conditions": "reconstituted apoptosome, caspase-3 DEVD-Rh110 fluorescence; at 20 µM; stronger effect = higher value"}, "[3]": {"assay": "detection-step artefacts after completed caspase reaction – biochemical, fluorescence, Rh110, 20 µM, artefact control for Apaf-1 inhibitor project, confirmation (AID 504615;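 active means signal rise of 40% or more at 20 µM, treated as a fluorescence artifact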)", "conditions": "quenched caspase reaction, at 20 µM, stronger effect = higher value"}, "[4]": {"assay": "inhibition of PEG-3 promoter luciferase signal – cell-based, HeLa, luciferase reporter, single concentration, confirmation (AID 602417;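 active means at 20 µM dose, 40% or more inhibition averaged across four replicates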)", "conditions": "HeLa PEG-Prom luciferase reporter, luminescence, overnight; at 20 µM; stronger effect = higher value"}, "[5]": {"target": "PEG-3 (UniProt Q6IN02)", "sequence (Q6IN02 whole entry, looked up)": "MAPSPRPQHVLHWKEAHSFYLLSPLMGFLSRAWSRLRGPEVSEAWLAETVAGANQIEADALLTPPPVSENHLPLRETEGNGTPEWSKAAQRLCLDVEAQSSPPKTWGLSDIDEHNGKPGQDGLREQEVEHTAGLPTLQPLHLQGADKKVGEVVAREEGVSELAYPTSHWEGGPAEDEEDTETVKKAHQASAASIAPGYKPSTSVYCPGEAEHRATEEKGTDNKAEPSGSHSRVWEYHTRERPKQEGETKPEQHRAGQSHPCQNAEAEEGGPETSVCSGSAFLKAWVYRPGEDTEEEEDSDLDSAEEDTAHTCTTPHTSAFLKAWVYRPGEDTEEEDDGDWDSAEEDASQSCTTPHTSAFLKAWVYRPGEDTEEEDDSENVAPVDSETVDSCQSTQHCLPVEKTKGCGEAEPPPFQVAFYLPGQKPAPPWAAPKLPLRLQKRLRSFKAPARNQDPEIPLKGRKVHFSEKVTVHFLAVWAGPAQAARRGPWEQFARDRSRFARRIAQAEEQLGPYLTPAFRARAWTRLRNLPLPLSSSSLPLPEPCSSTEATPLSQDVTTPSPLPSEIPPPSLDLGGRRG", "assay": "inhibition of PEG-3 promoter-driven reporter – cell-based, HeLa, luciferase, CREF/GAPDH counter-screen panel, dose response (AID 624167)", "conditions": "HeLa PEG-Prom luciferase reporter, overnight, CREF/GAPDH counter-screens; run 1, dose range 1, at 100 µM (top of the series)"}, "[6]": {"target": "PEG-3 (UniProt Q6IN02)", "assay": "inhibition of PEG-3 promoter-driven reporter – cell-based, HeLa, luciferase, CREF/GAPDH counter-screen panel, dose response (AID 624167)", "conditions": "HeLa PEG-Prom luciferase reporter, overnight, CREF/GAPDH counter-screens; run 2, dose range 1, at 100 µM (top of the series)"}, "[7]": {"assay": "PERK-eIF2a-CHOP pathway stimulators, retested – cell-based, CHO-CHOP luciferase reporter, single concentration, confirmation (AID 463112; in the data active means activation above about 33%;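 further: 0% = DMSO wells and 100% = tunicamycin 10 µg/mL wells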)", "conditions": "CHO-CHOP cells, CHOP-luciferase reporter luminescence; at 10 µM; stronger effect = higher value; percent of tunicamycin response, DMSO as zero"}, "[8]": {"assay": "lowers stimulated NF-kB luciferase signal in Jurkat – cell-based, luminescence, single concentration, T-cell NF-kB inhibitor project, confirmation (AID 435020;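 active means inhibition reaching about 45% at 4 µM in either replicate, limit read from the data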;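 further: plate controls were PMA/ionomycin stimulated DMSO wells for no effect and unstimulated DMSO wells for full effect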)", "conditions": "PMA/ionomycin-induced, 16 h, at 4 µM, stronger effect = higher value"}, "[9]": {"target": "Sentrin-specific protease 8 (Homo sapiens) (UniProt Q96LD8)", "sequence (Q96LD8 whole entry, looked up)": "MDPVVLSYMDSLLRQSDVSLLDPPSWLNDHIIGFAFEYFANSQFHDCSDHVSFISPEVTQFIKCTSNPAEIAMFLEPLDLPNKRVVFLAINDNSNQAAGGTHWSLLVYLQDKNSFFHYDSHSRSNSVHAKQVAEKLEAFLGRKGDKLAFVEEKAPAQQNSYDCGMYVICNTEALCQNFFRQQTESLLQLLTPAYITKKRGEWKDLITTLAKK", "assay": "human SENP8 peptidase blockers, hit retest – biochemical, luminescence, single concentration, confirmation (AID 488912;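 active means mean inhibition across replicates above about 50%, limit read from the data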)", "conditions": "Recombinant SENP8, Z-RLRGG-aminoluciferin luminescence, 60 min; at 12.5 µM; stronger effect = higher value"}, "[10]": {"target": "Sentrin-specific protease 6 (Homo sapiens) (UniProt Q9GZR1)", "sequence (Q9GZR1 628-1112 limits assumed)": "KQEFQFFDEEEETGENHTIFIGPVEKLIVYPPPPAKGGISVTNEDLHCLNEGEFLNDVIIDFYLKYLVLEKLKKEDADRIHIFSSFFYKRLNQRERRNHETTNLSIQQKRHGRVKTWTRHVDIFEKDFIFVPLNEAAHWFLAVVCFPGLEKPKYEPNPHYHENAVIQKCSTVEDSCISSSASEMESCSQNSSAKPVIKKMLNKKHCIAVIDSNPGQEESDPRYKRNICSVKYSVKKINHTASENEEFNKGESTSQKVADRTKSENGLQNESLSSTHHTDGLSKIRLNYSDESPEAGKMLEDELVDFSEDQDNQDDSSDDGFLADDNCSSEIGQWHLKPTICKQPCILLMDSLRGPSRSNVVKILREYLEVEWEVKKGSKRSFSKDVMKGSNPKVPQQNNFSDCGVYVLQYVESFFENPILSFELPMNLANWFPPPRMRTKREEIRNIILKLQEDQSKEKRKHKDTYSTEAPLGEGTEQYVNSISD", "assay": "inhibition of human SENP6 catalytic domain – biochemical, luminescence, single concentration, confirmation (AID 488915;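 active means mean inhibition above about 50% in the one-dose retest, limit read from the data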)", "conditions": "recombinant SENP6, Z-RLRGG-aminoluciferin luminescence; at 12.5 µM; stronger effect = higher value"}, "[11]": {"target": "Sentrin-specific protease 7 (Homo sapiens) (UniProt Q9BQF6)", "sequence (Q9BQF6 706-1050 limits assumed)": "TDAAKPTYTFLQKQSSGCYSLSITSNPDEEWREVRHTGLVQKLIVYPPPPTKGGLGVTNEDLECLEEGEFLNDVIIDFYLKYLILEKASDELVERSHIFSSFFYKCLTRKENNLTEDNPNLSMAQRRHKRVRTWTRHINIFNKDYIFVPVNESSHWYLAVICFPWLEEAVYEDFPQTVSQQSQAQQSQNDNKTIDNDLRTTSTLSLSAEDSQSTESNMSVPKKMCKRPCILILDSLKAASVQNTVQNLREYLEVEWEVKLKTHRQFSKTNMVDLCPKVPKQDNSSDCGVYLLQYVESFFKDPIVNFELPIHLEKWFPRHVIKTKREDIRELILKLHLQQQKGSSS", "assay": "human SENP7 peptidase blockers, hit retest – biochemical, luminescence, single concentration, confirmation (AID 488917;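 active means mean inhibition above about 50% in the one-dose retest, limit read from the data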)", "conditions": "recombinant SENP7, Z-RLRGG-aminoluciferin luminescence, 40 min; at 12.5 µM; stronger effect = higher value"}, "[12]": {"target": "Caspase-3 (Homo sapiens) (UniProt P42574)", "sequence (P42574 28-227 limits assumed)": "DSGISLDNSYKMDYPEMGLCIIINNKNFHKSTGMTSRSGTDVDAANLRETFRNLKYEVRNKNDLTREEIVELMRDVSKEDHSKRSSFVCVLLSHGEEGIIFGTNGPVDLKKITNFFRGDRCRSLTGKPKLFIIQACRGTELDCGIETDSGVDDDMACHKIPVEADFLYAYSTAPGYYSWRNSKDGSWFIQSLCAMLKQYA", "assay": "human caspase-3 activity blockade, out-of-family – biochemical, single concentration, selectivity assay for SENP inhibitor project, confirmation (AID 488918;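 active means mean inhibition above about 50%, limit read from the data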;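 further: plate controls were enzyme with DMSO for no effect and wells without caspase-3 for full effect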)", "conditions": "purified caspase-3, Z-DEVD-aminoluciferin luminescence, 60 min; at 12.5 µM; stronger effect = higher value"}, "[13]": {"assay": "Ultra-Glo luciferase signal interference – biochemical, single concentration, SENP8 reaction pre-completed, artefact control for SENP inhibitor project, confirmation (AID 488919;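 active means mean inhibition above about 50% when retested at one dose, limit read from the data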;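 further: plate controls were DMSO wells with completed reaction for no effect and substrate without enzyme for full effect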)", "conditions": "Pre-incubated SENP8/Z-RLRGG-aminoluciferin, luciferase luminescence interference; at 12.5 µM; stronger effect = higher value"}}, "note": "The list shows a part of the results. Active and inactive are the calls of the source. Unless noted, how the calls were made is not given here.", "data": [{"smiles": "CC(C)c1oc(=O)cc2c1[C@@H](O)[C@H]1OC(=O)[C@@]3(C)C[C@@H](O)[C@@H](O)[C@@]2(C)C13", "note": "(some centres not stated)", "values": [{"measurement": "inhibition", "setting": "[1]", "value": "29.6% (active)"}]}, {"smiles": "CC(Cc1ccccc1)NCCC(c1ccccc1)c1ccccc1", "note": "(configuration not stated)", "values": [{"measurement": "inhibition", "setting": "[2]", "value": "12.8% (inactive)"}, {"measurement": "activation (fluorescence interference)", "setting": "[3]", "value": "7.45% (inactive)"}, {"measurement": "inhibition", "setting": "[4]", "value": "87.6% (active)"}, {"measurement": "inhibition", "setting": "[5]", "value": 98, "unit": "%"}, {"measurement": "inhibition", "setting": "[6]", "value": 98.9, "unit": "%"}]}, {"smiles": "O=C1NC(=O)N(CCc2ccc(F)cc2)C(=O)/C1=C/C=C/c1ccccc1", "values": [{"measurement": "activation", "setting": "[7]", "value": "90.1% (active)"}]}, {"smiles": "CNCC(O)c1cc(F)c(OCc2ccccc2)c(OCc2ccccc2)c1F", "note": "(configuration not stated)", "values": [{"measurement": "inhibition", "setting": "[2]", "value": "12.9% (inactive)"}, {"measurement": "activation (fluorescence interference)", "setting": "[3]", "value": "12.9% (inactive)"}]}, {"smiles": "COc1cc2c(cc1OC)-c1c(OC)c(OC)c(OC)c3ccnc(c13)C2=O", "values": [{"measurement": "inhibition", "setting": "[1]", "value": "23.6% (active)"}]}, {"smiles": "CCn1nc(/C=C/c2ccccc2)nc2c(=O)n(C)c(=O)nc1-2", "values": [{"measurement": "inhibition", "setting": "[1]", "value": "24.6% (active)"}]}, {"smiles": "CCOc1ccc(-c2cc(C)[n+](CCc3ccc(OC)c(OC)c3)c(-c3ccc(OCC)cc3)c2)cc1", "values": [{"measurement": "inhibition", "setting": "[1]", "value": "35.8% (active)"}]}, {"smiles": "C[C@]12CC[C@H](O)C[C@H]1CC[C@@H]1C2CC[C@]2(C)[C@@H](C3=CC(=O)OC3)[C@@H](O)C[C@]12O", "note": "(some centres not stated)", "values": [{"measurement": "inhibition", "setting": "[8]", "value": "-17.1% (inactive)"}]}, {"smiles": "COc1cc2c3c(c1OC)Oc1ccc(cc1)C[C@H]1c4c(cc(OC)c(OC)c4Oc4ccc(cc4)C[C@@H]3N(C)CC2)CCN1C", "values": [{"measurement": "inhibition", "setting": "[1]", "value": "35.2% (active)"}]}, {"smiles": "C/C(=N/O)c1ccc2ccc3ccccc3c2c1", "values": [{"measurement": "inhibition", "setting": "[9]", "value": "64.6% (active)"}, {"measurement": "inhibition", "setting": "[10]", "value": "61.5% (active)"}, {"measurement": "inhibition", "setting": "[11]", "value": "79.5% (active)"}, {"measurement": "inhibition", "setting": "[12]", "value": "19.2% (inactive)"}, {"measurement": "inhibition", "setting": "[13]", "value": "30.7% (inactive)"}]}, {"smiles": "CCOC(=O)c1c(N)n(Cc2ccccc2)c2nc3ccccc3nc12", "values": [{"measurement": "inhibition", "setting": "[2]", "value": "12.5% (inactive)"}, {"measurement": "activation (fluorescence interference)", "setting": "[3]", "value": "5.83% (inactive)"}]}, {"smiles": "N#CC(C#N)=NNc1ccc(-n2ccc(C(F)(F)F)n2)cc1", "values": [{"measurement": "inhibition", "setting": "[1]", "value": "31.2% (active)"}]}]}
